40 molecules from PubChem BioAssay (NCATS) can be followed below.

SMILES strings stand for the structures. Inconclusive results are not listed. Where a call stands in place of a potency, no number is given. Active and inactive are the calls of the source. Calls follow the shape of the full dose curve; tested in HEK293 reporter line.
Also: nearly all actives have a fitted effect of over 80% in size.
Potency is read from the fitted curve at half-maximal effect.

A short description of one experiment: qHTS for Inhibitors of the Functional Ribonucleoprotein Complex (vRNP) of Lassa (LASV) Arenavirus: Viability assay - alamar blue signal for LASV Primary Screen (AID 1347083). The settings on record: cell viability, alamar blue fluorescence (LASV minigenome counter-screen); series mostly up to 57.5 µM. In general terms: In qHTS, concentration-response curves come from the screen itself.
Consider `CN1CCc2c(c3ccccc3n2Cc2ccc(C(=O)NO)cc2)C1`, for which the Potency is 21.7 µM (active). On to `CCc1ccc(/C=C2/SC(=S)NC2=O)cc1`, for which the Potency result was “inactive”. As to `O=C1c2c(O)cc(O)cc2OC(c2ccc(O)c(O)c2)C1O` (stereo not given), the Potency entry was “inactive”. Take `CCCCOP(=O)(O)OCCCC`: the Potency entry is “inactive”. Regarding `Nn1nnc2ccccc21`, the Potency result is “inactive”.

Turning to `NC/C=C\C(=O)O`, the Potency entry is “inactive”. `O=C1NC(O)CCN1[C@@H]1O[C@H](CO)[C@H](O)[C@H]1O` (stereo not given in full): the Potency entry was “inactive”. Take `Cn1cc(C2=C(c3ccc(Cl)cc3Cl)C(=O)NC2=O)c2ccccc21`: the Potency entry is “inactive”. The same measure, in the same setting: the same measure for `CCN(CC)CCCCNc1ncc2c(n1)N(C)C(=O)N(c1c(Cl)c(OC)cc(OC)c1Cl)C2`: 34.3 µM (active); for `N#CNC(=NCCCCCCOc1ccc(Cl)cc1)Nc1ccncc1`: 0.0097 µM (active); for `CC(C)C[C@H](NC(=O)CNC(=O)c1cc(Cl)ccc1Cl)B1OC(=O)CC(CC(=O)O)(C(=O)O)O1` (stereo not given in full): 1.93 µM (active). Still for that read-out and setting: then `C[C@@]1(C2CCCC2)Cc2cc(OCC(=O)O)c(Cl)c(Cl)c2C1=O`, with “inactive”.

The next experiment is described as follows: qHTS for Inhibitors of the Functional Ribonucleoprotein Complex (vRNP) of Lymphocytic Choriomeningitis Arenaviruses (LCMV): Viability assay - alamar blue signal for LCMV Primary Screen (AID 1347085). Conditions: alamar blue viability counter-screen, LCMV vRNP screen cells; series mostly up to 57.5 µM.
On to `Oc1ccc2c(c1)OCC1(O)Cc3cc(O)c(O)cc3C21` (stereo not given), for which the Potency result is “inactive”. On the same count and under the same terms, the same measure for `C=C1C[C@H](OC(=O)C(C)(O)CCl)C2C(=C)C(=O)O[C@@H]2C2C1C[C@H](O)[C@]2(O)CCl` (stereo not given in full): “inactive”; for `NS(=O)(=O)OC[C@@H]1C[C@@H](n2ccc3c(N[C@H]4CCc5ccccc54)ncnc32)C[C@H]1O`: 13.7 µM (active).

As for `O=C1NC(=O)C(=Cc2ccc3nccnc3c2)S1`, the Potency result was “inactive”. As for `COC1=C2C[C@@H](C)C[C@H](OC)[C@@H](O)[C@@H](C)C=C(C)[C@H](OC(N)=O)[C@@H](OC)C=CC=C(C)C(=O)NC(=CC1=O)C2=O`, the Potency is 13.7 µM (active).

`COc1cc2c(cc1OC)[C@@H]1Cc3ccc(OC)c(OC)c3CN1CC2`: the Potency result was “inactive”. With `COc1cc(O)c2c(=O)c(-c3ccc(O[C@@H]4O[C@H](CO)[C@@H](O)[C@H](O)[C@H]4O)cc3)coc2c1`, the Potency result was “inactive”. As to `OCC1OC(n2cnc3c(NCc4ccccc4O)ncnc32)C(O)C1O` (stereo not given), the Potency was 4.47 µM (active). On to `Nc1nc(F)nc2c1ncn2[C@@H]1O[C@H](COP(=O)(O)O)[C@@H](O)[C@H]1O`, for which the Potency result is “inactive”.

Consider `C=C1CCC2C(C)(C)[C@H](O)CC[C@@]2(C)[C@@H]1COc1cc(=O)oc2ccccc12` (stereo not given in full), for which the Potency result was “inactive”.

Take `Clc1cc(Cl)cc(CNc2ncncc2-c2ccc3c(c2)OCO3)c1`: the Potency entry is “inactive”. In the case of `CC/C=C\[C@H](O)[C@H](O)C1=C(C)C(=O)[C@]2(O1)C(=O)N[C@@](OC)(C(=O)c1ccccc1)C2O` (stereo not given in full), the Potency result was “inactive”. Same read-out and setting: the same measure for `C[C@]12CC[C@@H]3c4ccc(O)cc4CC[C@H]3[C@H]1C[C@@H](O)[C@H]2O`: 9.68 µM (active); for `CC=C(C(=CC)c1ccc(O)cc1)c1ccc(O)cc1`: 2.43 µM (active). `C[C@]12CC[C@H]3C(=CCc4cc(O)ccc43)[C@@H]1CCC2=O`: the Potency result is “inactive”. Regarding `COc1ccc(Cc2ccc(NC(N)=O)cc2)cc1-c1cccc(Cl)c1`, the Potency is 9.68 µM (active). For `O=C(c1ccc(C=Cc2n[nH]c3ccccc23)cc1)N1CCNCC1`, the Potency result is “inactive”. As for `Cc1nccc2c1[nH]c1ccc(Br)cc12`, the Potency result is “inactive”.

For `Cc1ccc([C@@H]2O[C@H](CO)[C@@H](O)[C@H](O)[C@@H]2O)cc1Cc1ccc(-c2ccc(F)cc2)s1`, the Potency is 34.3 µM (active). For `COc1cc2c(cc1OC)C(C)N(Cc1ccc3c(c1)OCO3)CC2` (stereo not given), the Potency entry was “inactive”. Regarding `O=C1NC(=O)C(=Cc2ccc(-c3ccc(F)cc3O)o2)S1`, the Potency result was “inactive”. As for `Nc1nc(Cl)nc2c1ncn2[C@@H]1O[C@H](COP(=O)(O)OP(=O)(O)OP(=O)(O)O)[C@@H](O)[C@H]1O`, the Potency result was “inactive”. On to `COc1cc2c(Nc3ccc(Cl)c(Cl)c3F)ncnc2cc1OCC1C[C@@H]2CN(C)C[C@H]2C1`, for which the Potency is 1.93 µM (active). As for `C=C1C(=O)O[C@H]2[C@H]1[C@H](OC(=O)/C(C)=C\C)C[C@]1(CO1)[C@@H]1[C@H](OC(C)=O)C=C(C)[C@]21O`, the Potency entry is “inactive”. Regarding `COc1cc(C(=O)O[C@H]2C/C(C)=C/CC[C@@]3(C)O[C@@H]3[C@H](O)[C@@H]2C(C)C)cc(OC)c1OC`, the Potency entry was “inactive”.

As for `OC1c2ccccc2N=C2CCCN21` (stereo not given), the Potency entry was “inactive”. As for `C[C@@H]1C(=O)O[C@H]2[C@H](O)[C@@]34[C@H]5CC(C(C)(C)C)[C@]36[C@H](OC(=O)[C@H]6O)O[C@]4(C(=O)O5)[C@@]12O` (stereo not given in full), the Potency result was “inactive”. As for `O=C(C=Cc1ccccc1O)c1ccccc1O`, the Potency entry was “inactive”.
